# Data taken from PubChem BioAssay (NCATS).
# Inconclusive results are not listed. Where a call stands in place of a potency, no number is given. Activity calls are given as the source filed them. The call rests on the fitted dose curve; in most records, active means well fitted inhibition curve with a large enough effect; inconclusive means small, poorly fitted or top-dose-only effect; inactive means flat fitted curve, though single readings scatter.
# Biological target: Ubiquitin carboxyl-terminal hydrolase 1 (Homo sapiens) (UniProt O94782)
# Test: Inhibitors of USP1/UAF1: Pilot qHTS (AID 504865);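 further: rhodamine fluorescence freed from ubiquitin-rhodamine substrate followed over time; top concentration of the series differs between compounds; nearly all actives have a fitted effect of over 35% in size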
# Details: purified USP1/UAF1, Ub-rhodamine cleavage fluorescence; series mostly up to 114 µM
# Excerpt: Deubiquitinating enzymes (DUBs) are a class of enzymes that can cleave isopeptide bond formed between the C-terminal carboxylate of ubiquitin and a lysine side-chain amino group on the target protein. Among them, ubiquitin specific proteases (USPs) constitute the largest DUB family. Human USPs are emerging as promising targets for pharmacological intervention because of their connection to a number of human diseases, including prostate, colon and breast cancer (1, 2), pediatric acute lymphoblastic leukemia (3), and familial cylindromatosis (4). The advantage of inhibiting USPs lies in the potential specificity of therapeutic intervention that can lead to better efficacy and reduce nonspecific side effects.
# In a collaboration between the University of Delaware and the NIH Chemical Genomics Center, a high-throughput screen assay was developed to screen for USP1/UAF1 inhibitors. This miniaturized assay has a fluorescent read-out and is used to screen the NIH Molecular Libraries Small Molecule Repository (MLSMR) in order to identify a small molecule that inhibits USP1.
# NIH Chemical Genomics Center [NCGC]
# NIH Molecular Libraries Probe Centers Network [MLPCN]
# Assay Submitter (PI): Zhihao Zhuang, University of Delaware
# 1. Priolo, C., et al. (2006) The isopeptidase USP2a protects human prostate cancer from apoptosis. Cancer Res 66, 8625-8632
# 2. Popov, N., et al. (2007) The ubiquitin-specific protease USP28 is required for MYC stability. Nat Cell Biol 9, 765-774
# 3. De Pitta, C., et al. (2005) A leukemia-enriched cDNA microarray platform identifies new transcripts with relevance to the biology of pediatric acute lymphoblastic leukemia. Haematologica 90, 890-898
# 4. Kovalenko, A., et al. (2003) The tumour suppressor CYLD negatively regulates NF-kappaB signalling by deubiquitination. Nature 424, 801-805
# 3 microliters of reagents (buffer in columns 3 and 4 as negative control and 1nM USP1/UAF1 complex in columns 1, 2, and 5-48) are dispensed into Greiner black solid bottom 1536-well assay plates. Compounds are then transferred via Kalypsys pin tool equipped with 1536-pin array (10nl slotted pins, V&P Scientific, San Diego, CA). Following an incubation step of 15 min at room temperature, 1ul of Ub-Rho substrate (150nM final concentration) is added to initiate the reaction. The plates are immediately centrifuged at 1000 rpm for 15 seconds, and subsequently transferred to a ViewLux high-throughput CCD imager (PerkinElmer) wherein kinetic measurements of fluorescence are acquired using 480 nm excitation/540 nm emission filter set (6 reads every 60 seconds, see Table 1). All reagents are diluted in an assay buffer consisting of 50mM HEPES (pH 7.8), 0.5mM EDTA, 0.1 mg/ml BSA, 1mM TCEP, and 0.01% Tween-20.
# Chain of Ubiquitin carboxyl-terminal hydrolase 1 (Homo sapiens) (O94782 whole entry, looked up): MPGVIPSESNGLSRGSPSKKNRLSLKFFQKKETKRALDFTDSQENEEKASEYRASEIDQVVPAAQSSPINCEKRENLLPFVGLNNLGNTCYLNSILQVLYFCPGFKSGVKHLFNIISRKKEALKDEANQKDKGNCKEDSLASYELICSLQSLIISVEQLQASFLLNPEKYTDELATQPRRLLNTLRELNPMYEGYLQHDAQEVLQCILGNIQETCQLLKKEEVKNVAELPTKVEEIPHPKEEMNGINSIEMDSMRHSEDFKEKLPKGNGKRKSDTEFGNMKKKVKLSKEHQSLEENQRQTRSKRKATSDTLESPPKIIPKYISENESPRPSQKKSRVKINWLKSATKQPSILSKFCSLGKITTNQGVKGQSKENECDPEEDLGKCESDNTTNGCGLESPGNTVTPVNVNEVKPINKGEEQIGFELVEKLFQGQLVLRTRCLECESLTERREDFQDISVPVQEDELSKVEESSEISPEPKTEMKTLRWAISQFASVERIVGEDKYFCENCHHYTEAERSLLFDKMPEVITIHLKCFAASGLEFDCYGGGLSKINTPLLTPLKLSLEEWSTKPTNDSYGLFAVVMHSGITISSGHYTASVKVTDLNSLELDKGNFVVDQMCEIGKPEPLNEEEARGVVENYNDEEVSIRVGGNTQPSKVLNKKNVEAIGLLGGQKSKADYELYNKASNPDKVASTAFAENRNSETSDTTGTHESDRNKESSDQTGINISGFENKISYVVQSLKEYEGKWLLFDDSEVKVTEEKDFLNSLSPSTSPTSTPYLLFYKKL
row,SMILES,Potency
1,COc1ccccc1OCC(O)CO (stereo not given),inactive
2,C[C@@H]1CCC[C@H](C)N1,inactive
3,O[C@@H]1CO[C@H]2[C@@H]1OC[C@@H]2O,inactive
4,O=C(O)c1cc(=O)c2ccccc2o1,inactive
5,CC(=O)NCc1c(I)c(NC(C)=O)c(I)c(C(=O)O)c1I,inactive
6,CCOc1ccc(C(=O)OCCN(CC)CC)cc1,inactive
7,NS(=O)(=O)c1cc2c(cc1C(F)(F)F)NCNS2(=O)=O,inactive
8,Cc1cc(NC(=O)C2=C(O)c3ccccc3S(=O)(=O)N2C)no1,inactive
9,N[C@@H](Cc1ccc(O)cc1)C(=O)O,inactive
10,Cc1c(I)c(=O)n(-c2ccccc2)n1C,inactive
11,CC(C)c1cc2c(cc1S(=O)(=O)O)[C@@]1(C)CCC[C@@](C)(C(=O)O)[C@@H]1CC2,inactive
12,O=C(Cn1ccnc1[N+](=O)[O-])NCc1ccccc1,inactive
13,O=C(Cn1ccnc1[N+](=O)[O-])NCCO,inactive
14,Cc1cccc(C)c1NC(=O)CC12CCCN1CCC2,inactive
15,CCCOC(=O)c1ccc(N)cc1,inactive
16,O=C(OOC(=O)c1ccccc1)c1ccccc1,inactive
17,NS(=O)(=O)c1cc(C2(O)NC(=O)c3ccccc32)ccc1Cl (stereo not given),inactive
18,CC[N+](CC)(CC(=O)Nc1c(C)cccc1C)Cc1ccccc1,inactive
19,Cc1cc(-n2nc3ccc(Cl)cc3n2)c(O)c(C(C)(C)C)c1,inactive
20,CCCCCC(C)N (stereo not given),inactive

row,SMILES,Potency
1,CC1CC(OC(=O)c2ccccc2O)CC(C)(C)C1 (stereo not given),inactive
2,O=C(O)c1ccccc1OP(=O)(O)O,inactive
3,CCCCCCCCCCCCCCCCCCO,inactive
4,CN(C(=O)c1c(O)c2ccccc2n(C)c1=O)c1ccccc1,inactive
5,Nc1ncnc2c1ncn2[C@@H]1O[C@H](COP(=O)(O)O)[C@@H](O)[C@H]1O,inactive
6,COc1ccc(NS(=O)(=O)c2ccc(N)cc2)nn1,inactive
7,C1CCN2C[C@@H]3C[C@@H](CN4CCCC[C@@H]34)[C@H]2C1,inactive
8,CCCCCC(N)=O,inactive
9,O=C1CC[C@@H](C(=O)O)N1,inactive
10,O=C1c2ccccc2C(=O)C1c1ccc(Br)cc1,inactive
11,CC(=O)OC[C@H]1O[C@@](COC(C)=O)(O[C@H]2O[C@H](COC(C)=O)[C@@H](OC(C)=O)[C@H](OC(C)=O)[C@H]2OC(C)=O)[C@@H](OC(C)=O)[C@@H]1OC(C)=O,inactive
12,O=C(O)COC(=O)Cc1ccccc1Nc1c(Cl)cccc1Cl,inactive
13,CNc1c2c(nn1C)CCCC2,inactive
14,C=CCNC(N)=S,inactive
15,Cc1c(C(=O)NCCO)[n+](=O)c2ccccc2n1[O-],inactive
16,COc1ccc(C(=O)NCc2ccc(OCCN(C)C)cc2)cc1OC,inactive
17,CC(=O)N(CC(O)CO)c1c(I)c(C(=O)NCC(O)CO)c(I)c(C(=O)NCC(O)CO)c1I (stereo not given),inactive
18,NC(=O)CCCCC1CCSS1 (stereo not given),inactive
19,Nc1ccc(S(=O)(=O)c2ccc(N)cc2)cc1,inactive
20,CCOC(=O)[C@H](CCc1ccccc1)N[C@@H](C)C(=O)N1CCC[C@H]1C(=O)O,inactive
